An excerpt weighted towards active compounds, which were near 0.71% of everything screened.
ERG-DNA inh = blocks human ERG Ets domain binding to DNA; P11308; fluorescence polarization, His-ERG Ets domain / labelled DNA; Potency, µM (series often up to 76.9 µM), for the others: top-dose FP activity, negative = inhibition, usual class: inhibitors; hit rate 0.028% among 370,000; AID 624246; active means well fitted inhibition curve with a large enough effect in the polarisation, with a control signal flat; inconclusive means small, poorly fitted or top-dose-only effect, or effect the other way, or a change in a side signal; inactive means no such curve, though single readings can be large or run the other way; the % refers to the polarisation;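 further: polarization taken with two DNA probes labelled with fluorescein and Texas red; % of control where 0% means no effect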
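His-tagged ERG Ets domain (1 uM in the protein solution; 300mM KCl, 50mM Tris-HCl, 1mM EDTA, 1mM DTT, pH 7.5) received compound, then a probe mix of 5 nM fluorescein-DNA and 100nM Texas-615-DNA. Fluorescence polarization was read for both dyes.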
RECQ1 inh-1 = inhibitors of human RECQ1 DNA helicase | hit rate 0.54% among 240,000 | RECQ1 DNA unwinding, red fluorescence kinetic read | P46063 | Potency, µM (top dose mostly 57.3 µM), for inactives: top-dose activity, negative = inhibition, usual class: inhibitors | AID 2549;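 further: plate controls were vehicle for no effect and no enzyme for full effect; nearly all actives have a fitted effect of over 30% in size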
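RECQ1T1 50 nM; forked duplex (20 bp + 30-nt ss tails) 200 nM, ATP 2 mM final; pH 8.0, 2 mM MgCl2, 2.5 ug/ml poly(dI-dC); 15 min compound preincubation; discontinuous kinetic read over 2 h at RT.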
RGS12 GoLoco inh = inhibitors of human Gai1-RGS12 GoLoco interaction (red fluorophore). hit rate 0.44% among 230,000. Potency, µM (highest dose often 61.6 µM), inactives show top-dose activity, negative = inhibition, actives largely listed as inhibitors. P63096. Gai1:RGS12 GoLoco peptide FP, rhodamine, 10 min; active means well fitted inhibition curve with a large enough effect, not every such curve was filed as active; inactive means no such curve, though single readings can be large or run the other way; further: on the % scale 0 is the no-effect control and ±100 the full control effect; nearly all actives have a fitted effect of over 30% in size
BLM helicase inh = blocks DNA unwinding by human BLM helicase; P54132; recombinant BLM DNA unwinding, fluorescence dequenching; Potency, µM (highest dose often 56.1 µM), for inactives: at the highest dose activity change, negative = inhibition, actives largely listed as inhibitors; hit rate 0.2% among 350,000;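 further: plate controls were vehicle for no effect and no enzyme for full effect; nearly all actives have a fitted effect of over 35% in size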
TRb-SRC2 inh = disrupts binding of human TR beta to SRC2; P10828; TRbeta-SRC2 peptide binding, fluorescence polarization; receptor liganded with 1 µM T3; Potency, µM (top dose mostly 106 µM), without a hit: top-dose activity change, negative = inhibition, most hits filed as inhibitors; hit rate 0.065% among 280,000; AID 1469;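 further: plate controls were bound peptide for no effect and peptide without receptor for full effect; nearly all actives have a fitted effect of over 50% in size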
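Each compound concentration gave % activity, normalized to unbound and bound Texas Red SRC2 controls, from polarization read after 5 hr ambient incubation with T3-loaded human TRb LBD.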
TR SRC2 fluor cs = Texas Red fluorescence interference in TRb-SRC2 counter-screen; TRb/SRC2 Texas Red total fluorescence interference; AID 1479; Potency, µM (highest dose often 106 µM), for inactives: top-dose fluorescence change, negative = quenching; hit rate 0.29% among 280,000; active means well fitted curve in either direction with a large enough effect; inconclusive means small, poorly fitted or top-dose-only effect; further: on the % scale 0 is the no-effect control and ±100 the full control effect
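Flags fluorescent or light-absorbing compounds by total fluorescence, S + 2P, at 555 nm excitation and 632 nm emission. Mixture: 20 nM Texas Red SRC2 peptide, 0.6 uM human TRb LBD, 1 uM T3, 5% DMSO; compound exposure 5 h at ambient temperature.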
RECQ1 conf = confirmation of human RECQ1 helicase inhibitors; shares compounds with RECQ1 inh-1; Potency, µM (titrated, usually from 229 µM), inactives show top-dose activity change, negative = inhibition, usual class: inhibitors; RECQ1 helicase DNA unwinding, fluorescence; hit rate 28% among 610; further: on the % scale 0 is the no-effect control and ±100 the full control effect; nearly all actives have a fitted effect of over 45% in size
ADP FP counter = counter-screen for RECQ1 inhibitors: ADP displacement; AID 2711; hit rate 27% among 530; shares compounds with RECQ1 inh-1; Potency, µM (top dose mostly 228 µM), without a hit: top-dose activity change, negative = inhibition, hits mostly inhibitors; ADP fluorescence polarization displacement counterscreen; further: on the % scale 0 is the no-effect control and ±100 the full control effect; nearly all actives have a fitted effect of over 45% in size
RECQ1 inh-2 = confirmation of human RECQ1 helicase inhibitors. shares compounds with RECQ1 inh-1. recombinant RECQ1 DNA unwinding, red fluorescence. Potency, µM (titrated, usually from 119 µM), without a hit: at the top dose activity, negative = inhibition, most hits filed as inhibitors. hit rate 15% among 1,100; further: on the % scale 0 is the no-effect control and ±100 the full control effect; nearly all actives have a fitted effect of over 50% in size
* marks the source's active call; other numbers are inactive results; i = inactive; ? = inconclusive; . = no result given; [ ] = remark or other dose. Unless noted, the call rests on the fitted dose curve; in most records, active means well fitted curve in the direction sought with a large enough effect; inconclusive means small, poorly fitted or top-dose-only effect, or another doubt; inactive means no such curve, though single readings can be large; an effect the other way counts as inactive or inconclusive. Potency means the concentration at half of the fitted maximal effect.

SMILES	ERG-DNA inh	RECQ1 inh-1	RGS12 GoLoco inh	BLM helicase inh	TRb-SRC2 inh	TR SRC2 fluor cs	RECQ1 inh-2	others
C[C@@H]1C(SC2Cn3cnc[n+]3C2)=C(C(=O)[O-])N2C(=O)[C@H]([C@@H](C)O)[C@@H]12 (some centres not stated)	.	.	5%	-10%	-3%	0%	.
O=C(COC(=O)CCC(NC(=O)OCc1ccccc1)C(=O)OCC(=O)Nc1ccccc1)Nc1ccccc1 (configuration not stated)	-9%	?	-6%	-6%	-3%	-1%	-20%
CCn1c(/C=C/N(C(C)=O)c2ccccc2)[n+](CCCS(=O)(=O)[O-])c2cc(Cl)c(Cl)cc21	1%	i	12%	-1%	9%	-1%	.
CCCNC(=O)OC[C@@H]1O[C@H](CCO/N=C2\c3cc(OC)ccc3O[C@H](c3cccc(OC)c3)[C@H]2O)C=C[C@@H]1Oc1ccc(OC)cc1	.	i[11.5 µM]	.	-5%[12.4 µM]	4%[11.2 µM]	2%[11.2 µM]	.
CC(C)(C)c1ccc(-c2nnc(SCCC#N)n2C2CCCC2)cc1	-6%	14µM*	-11%	-8%	2%	-1%	-16%	RECQ1 conf=-1%[114 µM];ADP FP counter=16%[91.9 µM]
Oc1ccccc1Nc1nc(NCC2CCCO2)c2ccccc2n1 (configuration not stated)	-3%	-7%	-1%	-8%	3%	-4%	.
COc1cc2oc(-c3ccccc3)cc(=O)c2cc1OC	.	-6%	6%	7%	-2%	-1%	.
Cc1cccc(-c2nc(CSCC(=O)N3CCN(c4ccccc4)CC3)c(C)o2)c1	4%	.	.	-6%	-4%	-21%	.
Cc1cc(-c2ccccc2)n2nc(-c3cccc(Br)c3)cc2n1	-4%	.	.	-5%	1%	-2%	.
CN1C/C(=C/c2ccc(B(O)O)cc2)C(=O)/C(=C/c2ccc(B(O)O)cc2)C1	.	-14%	.	-9%	20%	-3%	.
Nc1cccc2c(=O)[nH]ccc12	.	20µM*	.	-13%	-2%	-23%	.	RECQ1 conf=?;ADP FP counter=50µM*
COc1cccc(NS(=O)(=O)c2cc(-c3cnc(C4CC4)o3)ccc2C)c1	4%	.	.	-7%	6%	-2%	.
N=C1/C(=C\c2coc3ccccc3c2=O)C(=O)N=C2SC(c3ccncc3)=NN12	57%	?	41%	?	?	?	?
O=C1c2cccc3cc([N+](=O)[O-])cc(c23)C(=O)N1CCN1CCCC1	-11%	?	1%	108%	1%	-2%	25µM*
c1ccc2oc(-c3[nH]ncc3CN3CCSCC3)cc2c1	-3%	?	-2%	-1%	-4%	0%	2%
CCN(CC)CCCC(C)n1c(-c2ccccc2)nc2c(NCCO)nc(C)nc21 (configuration not stated)	.	-1%	1%	-1%	-2%	0%	.
COC(=O)c1cc2ccsc2n1Cc1nc(-c2ccc(OC)cc2)oc1C	10%	32µM*	-6%	-4%	-12%	4%	-23%
O=C(C[n+]1ccc(C(=O)N/N=C/c2ccc(O)cc2)cc1)c1ccccc1	6%	-15%	14%	?	12%	-1%	.
COc1cc(C2CC(=O)N3CN(Cc4ccco4)CSC3=C2C#N)ccc1OCc1ccccc1 (configuration not stated)	-16%	?	-8%	-23%	9%	-5%	-7%
CC(C)(C)C1CCC(O)CC1 (configuration not stated)	.	.	.	.	0%[201 µM]	-4%[201 µM]	.
COc1ccccc1-c1cncnc1N1CCN(C)CC1	.	-4%	3%	0%	.	.	.
COc1ccc2c(c1)O/C(=C\c1ccco1)C2=O	11%	?	23%	3%	-8%	-8%	-8%
COC(=O)C1=C(C)NC(=O)C1(NC(=O)c1cc(OC)c(OC)c(OC)c1)C(F)(F)F (configuration not stated)	-1%	.	.	0%	-2%	?	.
Cc1ccc(O)c(C(CC(=O)NCC2(c3ccccc3)CCCC2)c2ccccc2)c1 (configuration not stated)	10%	.	.	-10%	2%	0%	.
CC1(CC(=O)O)O[C@H]2CCCCC[C@H]2O1 (some centres not stated) (tested in a mixture with another compound)	.	.	2%[14.2 µM]	.	.	.	.
SMILES	ERG-DNA inh	RECQ1 inh-1	RGS12 GoLoco inh	BLM helicase inh	TRb-SRC2 inh	TR SRC2 fluor cs	RECQ1 inh-2	others
COCC(=O)N(C)C1(c2nnnn2CCOC(=O)Nc2cccc3ccccc23)CCCC1	1%	32µM*	3%	-13%	3%	0%	-9%
CC(C)[C@@H](OCc1ccccc1)[C@H](C)/C=N\O[C@@H](C)c1cn([C@H](CO)Cc2ccccc2)nn1	.	8%[11.5 µM]	.	5%[12.4 µM]	-1%[11.2 µM]	-8%[11.2 µM]	.
O=C(c1ccccc1)c1c2c(cc3sc4ccccc4[n+]13)-c1cccc3cccc-2c13	49%	14µM*	1.3µM*	-16%	-14%	19%	32µM*
S=C(NCc1ccco1)Nc1ccc(Oc2ccc(Cl)cc2)cc1	0%	?	8%	-14%	5%	-1%	-28%
CCOC(=O)c1cnc2ccc(C(=O)OC)cc2c1Nc1ccccc1CC	5%	.	.	-19%	-3%	-1%	.
C=CC1=C2C=C(C3CC3)N(Cc3ccccc3)C=C2C(=O)C(C)(OC(=O)c2ccco2)C1=O (configuration not stated)	.	i[11.5 µM]	11%[14.2 µM]	-8%[12.4 µM]	2%[11.2 µM]	0%[11.2 µM]	.
O=P(O)(O)OP(=O)(O)OP(=O)(O)O	.	.	-10%	5%	-3%	0%	.
CCN1CCc2c(sc(NC(=O)CSc3ccccc3)c2-c2nc3ccccc3s2)C1	1%	.	.	-9%	-7%	-1%	.
COc1ccc(Nc2nnc(-c3ccc(O)cc3)c3ccccc23)cc1C(N)=O	-4%	?	9%	-11%	7%	-9%	-13%
CCOC(=O)N1CCC(NC(=O)c2cccc3c2C(=O)N(c2ccc(OC)cc2)C3)CC1	-2%	11µM*	20%	?	-12%	-4%	.	RECQ1 conf=14µM*;ADP FP counter=6%[91.9 µM]

Bioassay records from PubChem BioAssay.
